Data from PubChem BioAssay (NCATS).
Records with an inconclusive call do not appear. The source made the active and inactive calls. Unless noted, the call rests on the fitted dose curve; in most records, active means well fitted curve in the direction sought with a large enough effect; inconclusive means small, poorly fitted or top-dose-only effect, or another doubt; inactive means no such curve, though single readings can be large; an effect the other way counts as inactive or inconclusive.

Columns and labels:
[1] = molecular target: Ferritin light chain (Equus caballus) (UniProt P02791); assay: qHTS Validation Assay for Identification of Novel General Anesthetics (AID 2323); further: series mostly up to about 77 µM
In short: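 10 uM horse-spleen apoferritin + 1-AMA (50% saturated, PBS); cpd pin-transferred, 10 min RT. Ex 380/Em 535 nm endpoint. Activity normalized between free 1-AMA and 1-AMA/apoferritin; 4-parameter Hill fit of concentration-response.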

[2] = molecular target: ATP-dependent DNA helicase Q1 (Homo sapiens) (UniProt P46063); assay: qHTS Validation Assay for Inhibitors of RecQ-Like Dna Helicase 1 (RECQ1) (AID 2353); further: potency means the concentration at half of the fitted maximal effect
In short: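 RECQ1T1 50 nM; forked duplex (20 bp + 30-nt ss tails) 200 nM, ATP 2 mM final; pH 8.0, 2 mM MgCl2, 2.5 ug/ml poly(dI-dC); 15 min compound preincubation; discontinuous kinetic read over 2 h at RT.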

[3] = molecular target: RecQ-like DNA helicase BLM (Homo sapiens) (UniProt P54132); assay: qHTS Validation Assay for Inhibitors of Bloom's syndrome helicase (BLM) (AID 2364)
In short: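 50 nM BLM preincubated 15 min at room temperature with compound in pH 8.0 Tris buffer containing 2.5 ug/ml poly(dI-dC); started with 200 nM TAMRA/BHQ-2 forked duplex and 2 mM ATP (final). Unwinding read as TAMRA fluorescence increase, two reads 2 h apart.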

[4] = Cytometric Cell-Based qHTS for Inhibitors of the mTORC1 Signaling Pathway in MEF (Tsc2-/-, p53-/-) Cells (AID 2660);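 further: Tsc2 and p53 null MEFs carrying empty vector with compound for 24 h; percent of cells above a phospho-rpS6 to PI ratio cutoff in each well; series mostly up to about 38 µM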
In short: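 Readout: Alexa-488 phospho-rpS6 (Ser235/236) intensity divided by PI intensity, thresholded against 7.5 nM rapamycin wells and reported as % positive cells. PI cell count served as the viability measure. Compound exposure was 24 hrs at 37 degree Celsius.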

[5] = High Content Imaging Cell-Based qHTS for Inhibitors of the mTORC1 Signaling Pathway in MEF Cells (AID 2667);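 further: Tsc2-/- p53-/- MEFs stably re-expressing wild-type Tsc2 exposed 24 h; series mostly up to about 38 µM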
In short: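 Read-out is the share of phospho-rpS6-positive cells per well, from Hoechst-normalized Alexa-488 Ser235/236 staining imaged on IN Cell. Cells: WT Tsc2-expressing Tsc2-/-, p53-/- MEFs exposed to compound for 24 hrs.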

[6] = Cytometry Cell-Based qHTS for Inhibitors of the mTORC1 Signaling Pathway in MEF cells (AID 2668); further: potency means the concentration at half of the fitted maximal effect
In short: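 Read-out: phospho-rpS6 Ser235/236 immunofluorescence normalized to propidium iodide intensity, scored as % active cells against a rapamycin (7.5 nM) threshold. Cells: Tsc2-/-, p53-/- MEFs stably expressing WT Tsc2, compound-treated 24 hrs at 37 degree Celsius.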

[7] = Validation screen for small molecules that induce DNA re-replication in MCF 10A normal breast cells (AID 463097); further: nearly all actives have a fitted effect of over 60% in size
In short: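 250 MCF 10A cells/well; compound pin-transferred; 48 hr, 37 C, 5% CO2; Hoechst 40 min; imaged 405/500-530 nm. Hits = more high-intensity nuclei.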

[8] = molecular target: Ubiquitin carboxyl-terminal hydrolase 2 (Homo sapiens) (UniProt O75604); assay: qHTS Validation Assay for Inhibitors of Ubiquitin-specific Protease USP2a Using CHOP2 as the Reporter (AID 463106)
In short: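 Fluorescence read-out at Ex 485nm/Em 531nm after 60min RT, following addition of 25nM Ub-CHOP2 plus 25nM reporter substrate to USP2 core (10nM) pretreated 30min with compound. Data normalized to NEM full inhibition; concentration-response curves fitted.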

[9] = molecular target: DNA polymerase III PolC-type (Bacillus subtilis (strain 168)) (UniProt P13267); assay: qHTS Validation Assay for the Inhibitors of DNA Replication in Gram-Positive Bacteria (AID 485295);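 further: reconstituted holoenzyme with PolC plus beta clamp SSB and primase; PicoGreen fluorescence of double-stranded DNA made on primed circular M13 template; series mostly up to about 57 µM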
In short: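 PicoGreen fluorescence (ex 480–485/em 535–540 nm) reports dsDNA synthesized on ssM13Gori template with dNTPs/NTPs. Enzyme: holoenzyme rebuilt from purified PolC, beta subunit, SSB and primase. Compound preincubated before substrate addition; RT throughout.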

[10] = molecular target: Tumor susceptibility gene 101 protein (Homo sapiens) (UniProt Q99816); assay: qHTS Validation Assay for Iinhibitors of HIV-1 Budding by Blocking the Interaction of PTAP/TSG101 (AID 485342; calls by dose curve)
In short: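 FP read-out: FITC-PTAP peptide, 50 nM final, binding Tsg101 binding domain, 10 uM final; 20 min r.t.; 10 mM HEPES pH 7.5, 0.15 M NaCl, 0.01% Tween 20, 3 mM EDTA, 0.1 mM TCEP.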

[11] = qHTS Validation Assay to Find Inhibitors of Chronic Active B-Cell Receptor Signaling (AID 485345; active means well fitted curve in the direction sought with a large enough effect in the main read-out, with a control signal flat, not every such curve was filed as active)
In short: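 TMD8 ABC-DLBCL cells stably carrying doxycycline-inducible IkappaBalpha–green luciferase fusion plus unfused red luciferase; compounds 46 uM to 3 nM, 4 h at 37C with doxycycline. Corrected green/red luminescence ratio normalized to 10 uM MG-132 and basal cell wells; curves fitted.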

[12] = molecular target: Beta-2 adrenergic receptor (Homo sapiens) (UniProt P07550); assay: qHTS validation assay of beta-arrestin-biased ligands of beta2-adrenergic receptor (AID 485366)
In short: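 Agonist activity is measured as luciferase luminescence downstream of beta-arrestin recruitment to recombinant beta2-AR in Tango cells. Exposure lasts 18 hr at 37 degrees C, and curves are categorized by r2, response size and activity.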

[13] = Quantitative high throughput screen for delayed death inhibitors of the malarial parasite plastid, 96 hour incubation (AID 488745); further: nearly all actives have a fitted effect of over 70% in size; further: potency means the concentration at half of the fitted maximal effect
In short: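 Luciferase-expressing P. falciparum, infected RBCs 2% Hct/0.1% parasitemia (final); 96 h cpd exposure, 37 C, 5% CO2; RPMI 1640 + 0.5% Albumax, bicarbonate, gentamycin. Readout: luminescence loss = growth inhibition.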

[14] = molecular target: Thioredoxin reductase 1, cytoplasmic (Rattus norvegicus) (UniProt O89049); assay: qHTS Assay for Substrates of Mammalian Selenoprotein Thioredoxin Reductase 1 (TrxR1) (AID 488772);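 further: series mostly up to about 57 µM; a drop in NADPH fluorescence below the no-compound background marks a TrxR1 substrate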
In short: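 In this dual-purpose format, potential substrates are identified from the first fluorescence read after selenite addition, not from the 8-minute delta. Rat enzyme is preincubated with NADPH and then with compound at ~22 deg C.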

[15] = High Content Imaging Cell-Based qHTS for Inhibitors of the mTORC1 Signaling Pathway in MEF (Tsc2-/-, p53-/-) Cells (AID 2666);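 further: percent of cells scored positive for phospho-rpS6 Ser235/236 immunostaining by imaging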
In short: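 MEF Tsc2-/- p53-/- (empty vector), DMEM/10% FBS; cpd 24 h 37 °C; PFA fix, Alexa-488 p-rpS6 S235/236 Ab, Hoechst; imaged; rapamycin-defined inhibition; % positive cells/well.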

[16] = molecular target: ATP-dependent 6-phosphofructokinase (Trypanosoma brucei brucei) (UniProt O15648); assay: qHTS Validation Assay to Find Inhibitors of T. brucei phosphofructokinase (AID 485368); further: potency means the concentration at half of the fitted maximal effect
In short: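 Inhibition derived from concentration-response curves of luminescence, ranked by r2, response size and curve class; the underlying reaction used 1.25 nM PFK, 0.1 mM ATP and 0.5 mM F6P, 45 min, room temperature.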

[17] = molecular target: Flap endonuclease 1 (Homo sapiens) (UniProt P39748); assay: qHTS Validation Assay for the Inhibitors of Human Flap endonuclease 1 (FEN1) (AID 488816); further: potency means the concentration at half of the fitted maximal effect
In short: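 Enzyme reagent 10 nM; cpds pinned; 15 min RT preinc.; substrate 50 nM final; reads t=0 and 15 min; no-enzyme buffer wells as neg. control; normalized data, 4-parameter Hill fit.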

[18] = qHTS Assay for Identification of Small Molecule Inducers of Hypoxia Response (AID 2120; active means well fitted curve in the direction sought with a large enough effect in the signal ratio, with a control signal flat, not every such curve was filed as active; the % refers to the signal ratio)
In short: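 Read-out: CCF4 FRET emission ratio 460nm/530nm (excitation 405nm), converted to %Activity, with AC50 fitted across a compound titration. ME-180 cells carried an HRE-driven beta-lactamase reporter; compound exposure 17 h, 37 degrees C.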

[19] = qHTS Assay for Modulators of Human Peripheral Myelin Protein 22 (PMP22) Expression/Activity (AID 1967; active means well fitted curve in the direction sought with a large enough effect in the signal ratio; the % refers to the signal ratio)
In short: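 Mouse MSC80 Schwann line, Pmp22 promoter–CBG68 reporter, EF-alpha–CBR internal control. 24h compound exposure, 37 °C/5% CO2, DMEM + 10% FBS. Readout: corrected green/red luminescence ratio, normalized to untreated cells; concentration-response curves fitted and classified.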

[20] = molecular target: M-phase phosphoprotein 8 (Homo sapiens) (UniProt Q99549); assay: qHTS Validation Assay for Inhibitors for MPP8 Chromodomain Interactions with Methylated Histone Tails (AID 488949);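 further: AlphaScreen signal from MPP8 chromodomain bound to biotinylated H3K9me3 peptide; top concentration of the series differs between compounds; nearly all actives have a fitted effect of over 55% in size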
In short: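 AlphaScreen read-out: streptavidin donor and nickel chelate acceptor beads (final 10 ug/mL), 30 min in the dark at RT. Complex of 50 nM MPP8 and 50 nM b-H3(1-18)K9me3 peptide had been exposed to compounds for 30 min beforehand.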

Measured: Potency

RecQ-like DNA helicase BLM (Homo sapiens), sequence (P54132 whole entry, looked up): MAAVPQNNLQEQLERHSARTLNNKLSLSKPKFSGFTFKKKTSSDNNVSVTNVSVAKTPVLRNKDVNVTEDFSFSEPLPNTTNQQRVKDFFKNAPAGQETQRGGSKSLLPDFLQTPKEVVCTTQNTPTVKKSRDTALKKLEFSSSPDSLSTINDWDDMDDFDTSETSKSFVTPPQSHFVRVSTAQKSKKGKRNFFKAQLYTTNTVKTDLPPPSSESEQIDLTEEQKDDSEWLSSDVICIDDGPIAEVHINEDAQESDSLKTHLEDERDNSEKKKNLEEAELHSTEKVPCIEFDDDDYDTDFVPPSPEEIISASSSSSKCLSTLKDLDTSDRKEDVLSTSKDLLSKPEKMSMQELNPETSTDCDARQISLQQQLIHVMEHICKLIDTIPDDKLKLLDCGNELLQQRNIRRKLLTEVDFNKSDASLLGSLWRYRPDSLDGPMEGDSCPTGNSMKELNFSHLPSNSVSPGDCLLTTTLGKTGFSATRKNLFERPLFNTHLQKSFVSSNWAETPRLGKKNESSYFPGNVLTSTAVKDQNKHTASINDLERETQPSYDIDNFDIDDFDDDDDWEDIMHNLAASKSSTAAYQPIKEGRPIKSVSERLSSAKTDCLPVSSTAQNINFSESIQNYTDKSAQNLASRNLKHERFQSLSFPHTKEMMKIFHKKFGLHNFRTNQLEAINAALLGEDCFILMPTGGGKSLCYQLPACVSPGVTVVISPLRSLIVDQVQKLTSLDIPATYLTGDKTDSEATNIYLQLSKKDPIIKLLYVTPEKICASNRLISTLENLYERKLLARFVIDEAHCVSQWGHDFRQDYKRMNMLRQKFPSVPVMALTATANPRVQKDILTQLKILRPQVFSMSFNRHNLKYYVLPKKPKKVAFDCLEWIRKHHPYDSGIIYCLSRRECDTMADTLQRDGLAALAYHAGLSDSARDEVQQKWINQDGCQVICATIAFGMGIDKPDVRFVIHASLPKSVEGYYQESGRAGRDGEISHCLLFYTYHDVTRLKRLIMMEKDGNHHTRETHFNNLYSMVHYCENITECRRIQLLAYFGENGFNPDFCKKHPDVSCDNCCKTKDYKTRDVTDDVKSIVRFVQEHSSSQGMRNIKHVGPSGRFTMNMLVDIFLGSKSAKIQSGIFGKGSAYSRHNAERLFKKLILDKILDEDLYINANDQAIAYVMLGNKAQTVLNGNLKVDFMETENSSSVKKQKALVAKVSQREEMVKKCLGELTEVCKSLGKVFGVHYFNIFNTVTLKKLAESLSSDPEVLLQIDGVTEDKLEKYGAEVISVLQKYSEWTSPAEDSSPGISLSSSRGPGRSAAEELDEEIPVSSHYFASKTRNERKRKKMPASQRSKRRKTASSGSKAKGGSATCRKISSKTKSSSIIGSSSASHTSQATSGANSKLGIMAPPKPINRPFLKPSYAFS
Ubiquitin carboxyl-terminal hydrolase 2 (Homo sapiens), sequence (O75604 whole entry, looked up): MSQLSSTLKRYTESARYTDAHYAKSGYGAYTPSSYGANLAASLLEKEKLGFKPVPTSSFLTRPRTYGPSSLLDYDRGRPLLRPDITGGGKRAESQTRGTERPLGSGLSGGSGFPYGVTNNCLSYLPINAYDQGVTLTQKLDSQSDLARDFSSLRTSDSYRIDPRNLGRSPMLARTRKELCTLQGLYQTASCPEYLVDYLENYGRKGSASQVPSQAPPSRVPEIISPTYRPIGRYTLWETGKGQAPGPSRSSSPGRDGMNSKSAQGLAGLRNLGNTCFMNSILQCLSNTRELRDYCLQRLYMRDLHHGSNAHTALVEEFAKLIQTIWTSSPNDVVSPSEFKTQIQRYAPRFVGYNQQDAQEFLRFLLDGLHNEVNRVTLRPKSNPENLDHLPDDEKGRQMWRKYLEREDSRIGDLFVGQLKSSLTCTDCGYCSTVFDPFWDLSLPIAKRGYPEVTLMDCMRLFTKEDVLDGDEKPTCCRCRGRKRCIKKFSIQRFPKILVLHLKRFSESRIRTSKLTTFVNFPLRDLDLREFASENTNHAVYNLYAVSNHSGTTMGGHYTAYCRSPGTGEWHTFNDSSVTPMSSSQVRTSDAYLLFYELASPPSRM
ATP-dependent 6-phosphofructokinase (Trypanosoma brucei brucei), sequence (O15648 whole entry, looked up): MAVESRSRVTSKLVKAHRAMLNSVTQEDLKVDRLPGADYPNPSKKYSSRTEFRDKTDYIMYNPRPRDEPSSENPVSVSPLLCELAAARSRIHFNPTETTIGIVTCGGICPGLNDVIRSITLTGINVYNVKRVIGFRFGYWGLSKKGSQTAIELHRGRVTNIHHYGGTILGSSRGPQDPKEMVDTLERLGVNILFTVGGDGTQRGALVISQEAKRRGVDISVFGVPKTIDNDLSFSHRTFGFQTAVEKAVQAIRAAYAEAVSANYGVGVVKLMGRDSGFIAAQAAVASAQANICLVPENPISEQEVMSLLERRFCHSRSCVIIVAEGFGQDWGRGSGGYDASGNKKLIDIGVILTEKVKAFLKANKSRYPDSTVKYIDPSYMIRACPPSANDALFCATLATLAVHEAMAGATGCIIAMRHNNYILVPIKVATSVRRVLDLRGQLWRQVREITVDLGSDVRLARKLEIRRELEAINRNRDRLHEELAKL
ATP-dependent DNA helicase Q1 (Homo sapiens), sequence (P46063 whole entry, looked up): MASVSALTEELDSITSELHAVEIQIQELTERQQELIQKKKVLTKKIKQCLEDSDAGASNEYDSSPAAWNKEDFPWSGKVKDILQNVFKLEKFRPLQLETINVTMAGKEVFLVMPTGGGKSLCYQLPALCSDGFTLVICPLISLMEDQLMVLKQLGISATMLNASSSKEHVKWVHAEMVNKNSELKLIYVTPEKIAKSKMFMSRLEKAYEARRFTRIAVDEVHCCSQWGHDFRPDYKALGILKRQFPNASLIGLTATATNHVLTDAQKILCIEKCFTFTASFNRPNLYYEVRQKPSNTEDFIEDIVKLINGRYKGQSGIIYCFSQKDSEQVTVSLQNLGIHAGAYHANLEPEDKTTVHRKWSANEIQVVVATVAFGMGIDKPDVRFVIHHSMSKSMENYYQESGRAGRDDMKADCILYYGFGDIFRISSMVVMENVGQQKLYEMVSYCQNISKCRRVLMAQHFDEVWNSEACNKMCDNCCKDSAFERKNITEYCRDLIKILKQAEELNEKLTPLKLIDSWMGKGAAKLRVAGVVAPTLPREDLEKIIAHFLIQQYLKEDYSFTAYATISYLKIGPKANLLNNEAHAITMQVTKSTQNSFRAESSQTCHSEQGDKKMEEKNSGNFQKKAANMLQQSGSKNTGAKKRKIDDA
Flap endonuclease 1 (Homo sapiens), sequence (P39748 whole entry, looked up): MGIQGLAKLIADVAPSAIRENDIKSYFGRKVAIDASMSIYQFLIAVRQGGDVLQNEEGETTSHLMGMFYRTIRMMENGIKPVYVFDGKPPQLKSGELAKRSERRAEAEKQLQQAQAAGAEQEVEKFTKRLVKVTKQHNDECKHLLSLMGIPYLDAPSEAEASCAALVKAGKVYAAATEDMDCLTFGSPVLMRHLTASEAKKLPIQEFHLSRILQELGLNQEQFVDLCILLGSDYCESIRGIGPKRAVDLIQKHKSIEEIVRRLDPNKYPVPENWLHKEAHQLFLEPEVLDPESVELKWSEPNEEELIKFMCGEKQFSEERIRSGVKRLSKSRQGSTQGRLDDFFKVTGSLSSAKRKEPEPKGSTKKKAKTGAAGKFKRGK
Ferritin light chain (Equus caballus), sequence (P02791 2-175 limits assumed): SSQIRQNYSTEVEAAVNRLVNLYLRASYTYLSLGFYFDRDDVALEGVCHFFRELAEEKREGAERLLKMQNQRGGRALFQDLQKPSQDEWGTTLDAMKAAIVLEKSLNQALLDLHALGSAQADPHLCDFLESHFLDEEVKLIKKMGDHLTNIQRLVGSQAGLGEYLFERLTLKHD
Beta-2 adrenergic receptor (Homo sapiens), sequence (P07550 whole entry, looked up): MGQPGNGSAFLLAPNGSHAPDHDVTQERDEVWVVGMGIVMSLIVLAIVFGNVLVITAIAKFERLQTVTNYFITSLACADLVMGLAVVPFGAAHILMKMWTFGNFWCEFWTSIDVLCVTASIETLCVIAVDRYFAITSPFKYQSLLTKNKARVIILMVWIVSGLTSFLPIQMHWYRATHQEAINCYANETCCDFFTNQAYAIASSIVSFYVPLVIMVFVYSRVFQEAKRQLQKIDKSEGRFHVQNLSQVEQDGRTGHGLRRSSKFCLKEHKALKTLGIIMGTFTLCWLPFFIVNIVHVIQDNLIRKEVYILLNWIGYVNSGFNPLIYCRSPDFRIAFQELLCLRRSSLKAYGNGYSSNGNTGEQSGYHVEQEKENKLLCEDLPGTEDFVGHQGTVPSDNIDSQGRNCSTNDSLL
Tumor susceptibility gene 101 protein (Homo sapiens), sequence (Q99816 whole entry, looked up, the tested form may be a part): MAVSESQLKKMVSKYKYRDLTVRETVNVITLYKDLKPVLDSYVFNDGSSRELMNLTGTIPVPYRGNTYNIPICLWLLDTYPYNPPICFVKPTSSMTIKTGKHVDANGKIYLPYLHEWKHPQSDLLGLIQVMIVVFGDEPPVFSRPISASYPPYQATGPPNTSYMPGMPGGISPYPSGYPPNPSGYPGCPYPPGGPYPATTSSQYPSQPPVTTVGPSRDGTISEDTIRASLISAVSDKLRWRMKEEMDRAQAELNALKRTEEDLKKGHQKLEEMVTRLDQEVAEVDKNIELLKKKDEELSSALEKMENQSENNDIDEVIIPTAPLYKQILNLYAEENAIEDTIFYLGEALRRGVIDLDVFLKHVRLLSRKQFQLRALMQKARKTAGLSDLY
Thioredoxin reductase 1, cytoplasmic (Rattus norvegicus), sequence (O89049 whole entry, looked up): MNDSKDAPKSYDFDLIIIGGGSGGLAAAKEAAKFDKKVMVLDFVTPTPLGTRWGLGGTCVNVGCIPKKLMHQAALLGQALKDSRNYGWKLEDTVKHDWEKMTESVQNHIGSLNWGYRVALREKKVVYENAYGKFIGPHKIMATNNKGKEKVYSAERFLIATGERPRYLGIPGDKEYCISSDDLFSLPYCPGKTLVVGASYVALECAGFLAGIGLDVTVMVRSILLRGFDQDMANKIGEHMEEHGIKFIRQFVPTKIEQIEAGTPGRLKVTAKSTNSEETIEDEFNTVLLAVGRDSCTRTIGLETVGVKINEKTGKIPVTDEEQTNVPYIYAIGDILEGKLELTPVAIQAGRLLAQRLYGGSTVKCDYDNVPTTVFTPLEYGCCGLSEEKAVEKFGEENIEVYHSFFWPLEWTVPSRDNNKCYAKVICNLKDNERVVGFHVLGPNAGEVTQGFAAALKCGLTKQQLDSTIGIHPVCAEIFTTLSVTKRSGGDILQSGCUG

NC(N)=NCCC[C@H](N)C(=O)O
not listed: [15] | [16] | [17] | [18] | [19] | [20]
inactive: all other assays above

OCCN1CCN(CCCN2c3ccccc3Sc3ccc(Cl)cc32)CC1
active: [6] 7.36 µM | [13] 5.22 µM
not listed: [4] | [5] | [7] | [11] | [18] | [19] | [20]
inactive: all other assays above

CNCCCC1c2ccccc2C=Cc2ccccc21
not listed: [15] | [16] | [17] | [18] | [19] | [20]
inactive: all other assays above

CCCCCCCCCCCCOS(=O)(=O)O
inactive: [18]

Cc1cc(N)c2ccccc2[n+]1CCCCCCCCCC[n+]1c(C)cc(N)c2ccccc21
active: [6] 7.36 µM | [17] 21.2 µM
inactive: [1] | [2] | [3] | [4] | [8] | [9] | [10] | [11] | [12] | [14]

CCN(CC)CCNC(=O)c1cc(Cl)c(N)cc1OC
not listed: [1] | [18] | [20]
inactive: all other assays above

CN(C)CCCN1c2ccccc2CCc2ccccc21
inactive: [1] | [2] | [3] | [4] | [7] | [9] | [10] | [11] | [12] | [13]

C=Cc1c(C)c2cc3[nH]c(cc4nc(cc5nc(cc1[nH]2)C(C)=C5CCC(=O)O)C(CCC(=O)O)=C4C)c(C)c3C=C
active: [2] 11.2 µM | [16] 19 µM
not listed: [1] | [8] | [15] | [18] | [20]
inactive: all other assays above

O=C1O[C@H]([C@@H](O)CO)C(O)=C1O
inactive: [18]

CC1(C)[C@@H]2CC[C@@]1(C)C(=O)C2
inactive: [18]

CC(C)(C)c1onc(OCP(=O)(O)O)c1CC(N)C(=O)O (stereo unspecified)
not listed: [3] | [15] | [18] | [20]
inactive: all other assays above

NCCNCCNCCNCCN
inactive: [18]

CCN(CC)CCOC(=O)C1(C2CCCCC2)CCCCC1
not listed: [15] | [18] | [19] | [20]
inactive: all other assays above

O=C1c2c(O)cccc2Cc2cccc(O)c21
inactive: [18]

Oc1cccc(O)c1
inactive: [18]

CC12CCC(CC1)C(C)(C)O2
inactive: [18]

CC(C)(C(=O)O)c1ccc(C(O)CCCN2CCC(C(O)(c3ccccc3)c3ccccc3)CC2)cc1 (stereo unspecified)
not listed: [1] | [3] | [15] | [16] | [18] | [20]
inactive: all other assays above

CN(C)CCC=C1c2ccccc2CCc2ccccc21
not listed: [5] | [6] | [11] | [18] | [19] | [20]
inactive: all other assays above

Cc1cc(CC(=O)O)n(C)c1C(=O)c1ccc(Cl)cc1
inactive: [18]

NC(=O)c1ncn([C@@H]2O[C@H](CO)[C@@H](O)[C@H]2O)n1
not listed: [13] | [15] | [17] | [18] | [19] | [20]
inactive: all other assays above

N=c1c[n+](N2CCOCC2)[n-]o1
not listed: [15] | [18] | [20]
inactive: all other assays above

NCCNCCNCCN
inactive: [18]

COc1ccccc1O
inactive: [18]

C[C@]12C[C@H](O)[C@H]3[C@@H](CCC4=CC(=O)CC[C@@]43C)[C@@H]1CC[C@@H]2C(=O)CO
inactive: [18] | [4] | [5] | [8] | [9] | [10] | [12] | [16] | [14] | [17]

CC(C(O)c1ccc(O)cc1)N1CCC(Cc2ccccc2)CC1 (stereo unspecified)
active: [6] 11.7 µM
not listed: [5] | [7] | [11] | [13] | [15] | [18] | [19] | [20]
inactive: all other assays above

CC(CN(C)C)CN1c2ccccc2CCc2ccccc21 (stereo unspecified)
not listed: [13] | [15] | [18] | [19]
inactive: all other assays above

[Cl][In]([Cl])[Cl]
inactive: [18]

CCCCCCCCCCCCCCCC(=O)NCCO
not listed: [13] | [15] | [18] | [20]
inactive: all other assays above

CN(C)CCCN1c2ccccc2Sc2ccc(Cl)cc21
inactive: [1] | [2] | [3] | [4] | [8] | [9] | [10] | [12] | [16] | [14] | [17]

CC1=C(CC(=O)O)c2cc(F)ccc2/C1=C\c1ccc(S(C)(=O)=O)cc1
not listed: [13] | [15] | [18] | [19] | [20]
inactive: all other assays above

Nc1ncnc2c1ncn2[C@@H]1O[C@H](CO)[C@@H](O)[C@H]1O
inactive: [4] | [5] | [6] | [8] | [9] | [10] | [12] | [16] | [14] | [17]

CN(C)CCOC(C)(c1ccccc1)c1ccccn1 (stereo unspecified)
not listed: [3] | [15] | [18] | [19] | [20]
inactive: all other assays above

C[C@H]1O[C@@H](n2cc(F)c(=O)[nH]c2=O)[C@H](O)[C@@H]1O
inactive: [1] | [2] | [3] | [7] | [13]

CC(C)NC[C@H](O)c1ccc(O)c(O)c1
not listed: [3] | [12] | [15] | [18] | [19] | [20]
inactive: all other assays above
